Bioassay records (PubChem BioAssay)
Hits are enriched below; roughly 2.4% of the tested compounds scored in any of these assays.
Pol beta inh: DNA polymerase beta (human) inhibition. actives 1.3% (n = 340,000). Pol beta primer extension/strand displacement, fluorescence kinetic. Potency, µM (highest dose often 114 µM), for inactives: at the highest dose activity change, negative = inhibition, hits mostly inhibitors; note: % is set by controls: 0 for no effect and ±100 for the full control effect
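Homogeneous kinetic assay of primer extension and strand displacement by 10 nM Pol beta, preincubated 15 min at room temperature with compound before 50 nM substrate (final) was added. Read at 0 and 10 min; four-parameter Hill fit.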
Pol eta inh: blocks human DNA polymerase eta activity; recombinant Pol eta, fluorescent DNA replication assay; Potency, µM (highest dose often 114 µM), without a hit: top-dose activity change, negative = inhibition, usual class: inhibitors; actives 1.2% (n = 390,000); AID 588591; note: % is set by controls: 0 for no effect and ±100 for the full control effect
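Pol eta (10 nM) was preincubated with compounds for 15 min at room temperature, after which fluorescent replication substrate (50 nM final) was added to start the reaction. Fluorescence was read kinetically at 0 and 10 min.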
WRN helicase inh: WRN helicase (human) inhibition; Q14191; WRN helicase unwinding, fluorescent forked duplex, kinetic; Potency, µM (titrated, usually from 114 µM), inactives show top-dose activity change, negative = inhibition, usual class: inhibitors; actives 0.46% (n = 360,000); AID 651768; note: % is set by controls: 0 for no effect and ±100 for the full control effect; nearly all actives have a fitted effect of over 55% in size
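Primary qHTS, 1536-well format. 20 nM WRN + compound, 15 min RT; start with 100 nM forked fluorophore/quencher duplex, 2 mM ATP (final); kinetic read ex 525/em 598 nm.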
POLK inh: DNA polymerase kappa (human) inhibition; purified Pol kappa, fluorescent DNA synthesis assay, 10 min; Potency, µM (series often up to 107 µM), without a hit: top-dose activity, negative = inhibition, most hits filed as inhibitors; actives 0.53% (n = 400,000); note: % is set by controls: 0 for no effect and ±100 for the full control effect
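Kinetic fluorescence screen: compound preincubated 15 min RT with 10 nM enzyme; 50 nM substrate (final) initiates; reads at 0/10 min.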
Pol iota inh: inhibitors of human DNA polymerase iota; Q9UNA4; Potency, µM (top dose mostly 115 µM), for inactives: top-dose activity, negative = inhibition, usual class: inhibitors; Pol iota fluorescent replication assay, 10 min; actives 1% (n = 390,000)
Target sequence (Q9UNA4 whole entry, looked up): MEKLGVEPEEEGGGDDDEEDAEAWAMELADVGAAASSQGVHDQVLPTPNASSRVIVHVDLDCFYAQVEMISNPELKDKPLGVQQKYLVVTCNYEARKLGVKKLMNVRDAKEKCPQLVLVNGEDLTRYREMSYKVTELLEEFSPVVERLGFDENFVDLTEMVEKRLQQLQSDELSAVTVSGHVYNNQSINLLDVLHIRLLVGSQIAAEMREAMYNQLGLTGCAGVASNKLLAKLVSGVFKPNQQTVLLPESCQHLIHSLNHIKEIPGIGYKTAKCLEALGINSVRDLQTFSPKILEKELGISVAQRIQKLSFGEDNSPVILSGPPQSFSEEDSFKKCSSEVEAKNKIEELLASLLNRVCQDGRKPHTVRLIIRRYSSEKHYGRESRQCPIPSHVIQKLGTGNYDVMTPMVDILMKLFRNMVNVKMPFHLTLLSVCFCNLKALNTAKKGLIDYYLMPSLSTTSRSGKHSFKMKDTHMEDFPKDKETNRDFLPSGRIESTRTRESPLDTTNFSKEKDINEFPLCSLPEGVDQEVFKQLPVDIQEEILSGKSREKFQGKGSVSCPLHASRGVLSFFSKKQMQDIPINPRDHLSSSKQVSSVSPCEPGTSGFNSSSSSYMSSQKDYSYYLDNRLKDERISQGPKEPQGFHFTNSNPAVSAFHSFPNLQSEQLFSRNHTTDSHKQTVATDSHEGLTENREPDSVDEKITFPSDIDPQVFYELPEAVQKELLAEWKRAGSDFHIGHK
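Pol iota at 10 nM preincubated 15 min with compounds at room temperature; reaction started with fluorescent substrate, 50 nM final. Fluorescence read kinetically at 0 and 10 min; buffer-only wells as negative control.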
FEN1 inh: inhibitors of human flap endonuclease 1; P39748; Recombinant FEN1 flap cleavage, fluorescence, 15 min; Potency, µM (series often up to 114 µM), without a hit: top-dose activity change, negative = inhibition, most hits filed as inhibitors; actives 0.35% (n = 390,000); AID 588795; note: % is set by controls: 0 for no effect and ±100 for the full control effect; nearly all actives have a fitted effect of over 65% in size
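In this screen, 50 nM flap DNA substrate was added to 10 nM FEN1 pretreated with compound for 15 min at room temperature; cleavage was followed with reads at 0 and 15 min, and Hill fitting gave concentration–response parameters.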
Active calls of the source: *; i = inactive; ? = inconclusive; . = not tested or not shown; [ ] = another dose, or the depositor's remark. Calls come from the whole dose curve; as a rule, active = well fitted curve in the direction sought with a large enough effect; inconclusive = small, poorly fitted or top-dose-only effect, or another doubt; inactive = no such curve, though single readings can be large; an effect the other way counts as inactive or inconclusive. Potency is the fitted concentration of half-maximal effect.

SMILES	Pol beta inh	Pol eta inh	WRN helicase inh	POLK inh	Pol iota inh	FEN1 inh
CCc1ccc(N2CSC3=C(C#N)C(c4cccs4)CC(=O)N3C2)cc1 (configuration not stated)	?	?	-1%[11.6 µM]	79µM*	11µM*	1%
Cc1sc(C(C2C(=O)CC(C)(C)CC2=O)C2C(=O)CC(C)(C)CC2=O)cc1[N+](=O)[O-]	-20%	-2%	-9%[11.6 µM]	-7%	16µM*	?
CCCCCCCCCCCCCCCCCC(=O)OC(CC(=O)O)C[N+](C)(C)C (configuration not stated)	5%[57.1 µM]	-5%[57.1 µM]	.	-9%[60.1 µM]	-5%[58.9 µM]	.
COc1ccc(C2=NC3(CCCCCC3)N(CC(=O)Nc3ccc(C)c(C)c3)C2=O)cc1	-17%	.	.	-2%	32%	4%
O=C1C(N2CCOCC2)=C(n2nnc3ccccc32)C(=O)c2ccccc21	-4%	45µM*	-1%	-7%	?	-12%
CCOC(=O)c1sc(N2N=C(C)C(N=Nc3cccc(C)c3)C2=O)nc1C (configuration not stated)	?	40µM*	-23%[11.6 µM]	89µM*	50µM*	-24%
Cc1ccc(-c2[nH]ncc2CNCc2ccc(CN(C)C)cc2)cc1	.	.	.	11%	29%	-3%
Cc1ccc(C)c(CNC(=O)c2ccc3c(c2)nc2n3CCCCC2)c1	-16%	8%	.	-3%[60.1 µM]	-2%	2%
COCCNC(=O)c1ccc(C2SCC(=O)N2Cc2ccco2)cc1 (configuration not stated)	15%	-10%	8%	1%	-13%	7%
O=C(O)c1cc(-c2ccc(/C=N/Nc3ccc(Cl)cc3)o2)ccc1Cl	-20%	?	-9%[11.6 µM]	-23%	?	-23%
O=C(COc1ccc2ccccc2c1)NNC(=O)Nc1ccccc1F	35µM*	?	-32%	-11%	79µM*	3%
CCOC(=O)C(C)C(C)=O (configuration not stated)	.	?	16µM*	?	i	-168%
CNC(=O)c1ccc2nc(-c3ccco3)c(-c3ccco3)nc2c1	.	.	.	8.9µM*	8.9µM*	6.3µM*
CC(=O)c1ccc(NS(=O)(=O)c2cccc(S(=O)(=O)c3ccc(Cl)cc3)c2)cc1	5%	-5%	.	?	89µM*	-15%
CCC(CO)Oc1cc(NCc2ccccc2)c2ncn(C(C)C)c2c1 (configuration not stated)	.	-9%	1%[11.6 µM]	11%	18µM*	-3%
CCOC(=O)[C@@H](N)CS	.	.	.	-19%[60.1 µM]	.	.
O=C(O)COc1ccc(/C=C/C(=O)c2ccc3ccccc3c2)cc1	-11%	25µM*	?	-13%	18µM*	-8%
CCN(CC)c1nc2ccccc2n2cnnc12	8%	-4%	0%	-7%	89µM*	-12%
CCCC[n+]1c2ccccc2cc2ccccc21	31%	-1%	-36%[11.6 µM]	-10%	?	79µM*
COc1ccc2[nH]c3nc(SCC(=O)Nc4cccc(NC(C)=O)c4)nnc3c2c1	35µM*	0%	-11%[11.6 µM]	-20%	?	8%
COc1ccc(C(=O)/C(Br)=C/C(=O)O)cc1	.	.	.	3%[19.4 µM]	.	.
Cc1ccc(OCC(=O)NCC2(N3CCOCC3)CCCCC2)cc1C	3%	-14%	.	?	89µM*	4%
COC(=O)c1ccc(COc2ccc3c(C)c(C)c(=O)oc3c2C)o1	7%	-10%	-1%	-1%	0%	10%
O=C(O)c1ccc(/C=C/c2nc3ccccc3c(=O)[nH]2)cc1	1%	2%	-3%[57.1 µM]	-17%	?	24%
Nc1ccc(-c2nc3ccccc3[nH]2)cc1	?	-21%	-6%	-1%	23%	7%
SMILES	Pol beta inh	Pol eta inh	WRN helicase inh	POLK inh	Pol iota inh	FEN1 inh
O=[N+]([O-])c1cc2c(cc1/C=N/NS(=O)(=O)c1ccc(Br)cc1)OCO2	3%	?	-15%[57.1 µM]	-30%	55%	50µM*
O=C(O)CN1C(=O)/C(=C\c2cc(Br)ccc2OCc2ccc(Cl)cc2Cl)SC1=S	22µM*	?	-6%	11%	?	-25%
CCc1ccc(N=C2NC(=O)/C(=C/c3ccc(OCC(=O)O)c(OC)c3)S2)cc1	20µM*	13%	?	-25%	?	?
Cc1cc(Cl)nc2nc(Cl)ccc12	.	.	.	-9%	-4%	-24%
Cc1cc(C)n2nc(SCN3C(=O)c4ccccc4C3=O)nc2n1	45µM*	-17%	-12%	-32%	?	-18%
Oc1ccccc1C1C=C(c2ccc3c(c2)OCO3)NC(c2cccc(Cl)c2)N1 (configuration not stated)	.	.	.	-11%	?	-18%
OC[C@@H]1O[C@@H](Oc2ccc(O)cc2)[C@H](O)[C@@H](O)[C@@H]1O	.	.	.	18%[60.1 µM]	.	.
CCCCCC(=O)Nc1cccc(C2=NOC3(C2)C[C@H](C(N)=O)N(C(=O)c2ccccc2)C3)c1 (some centres not stated)	2%	-7%	-4%	-15%	?	11%
O=C(O)[C@H]1Cc2ccccc2CN1S(=O)(=O)c1ccc(F)cc1	-2%	-6%	-2%	-7%	3%	-13%
Cc1c(NC(=O)Cc2cccs2)cccc1[N+](=O)[O-]	35µM*	?	-15%	-13%	24%	4%
O=[N+]([O-])c1ccccc1S(=O)(=O)N1CCSCC1	.	89µM*	4%	2%	17%	-15%
COC1=CC(=O)C(O)=C(CCCCCCC/C=C/CCCCCCCC2=C(O)C(=O)C=C(OC)C2=O)C1=O	.	3.5µM*	35µM*	20µM*	7.9µM*	20µM*
COc1ccc(C(=O)NCC(=O)OCc2ccc(Br)cc2)cc1	21%	-6%	3%	3%	-22%	2%
Cc1noc(C)c1-c1cc(NCCN2CCOCC2)ncn1	.	.	.	1%[60.1 µM]	.	.
O=C(Nc1ccccc1)c1ccc(N2CCN(c3ccccn3)CC2)c(S(=O)(=O)N2CCOCC2)c1	-20%	-18%	-12%	-12%	89µM*	-15%
CCc1ccc(CNC(=O)c2cc3c(=O)n(Cc4cccs4)ccc3nc2C)cc1	50µM*	11%	.	-19%	?	0%
O=c1ccc2cc3c([nH]c4ccc(Br)cc43)oc-2c1O	10µM*	.	.	.	.	.
